Screening results deposited in PubChem BioAssay by National Center for Advancing Translational Sciences (NCATS).
gsp ag = qHTS for Agonist of gsp, the Etiologic Mutation Responsible for Fibrous Dysplasia/McCune-Albright Syndrome: qHTS | gsp mutant cells, cAMP HTRF, 30 min | Potency, µM (titrated, usually from 76.9 µM), hits mostly activators | 340,000 compounds, 0.13% hits | AID 624287, 2012; active = well fitted activation curve with a large enough effect; inconclusive = small, poorly fitted or top-dose-only effect, or another doubt; inactive = no such curve, though single readings can be large or run the other way; cell line not stated here;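 note: phosphodiesterase inhibitor Ro 20-1724 added with compounds to block cAMP breakdown; nearly all actives have a fitted effect of over 60% in size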
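Cells in DMEM/10% FBS with G418 were pretreated with compounds in DMSO plus […] (300 uM stock) for 30 min at 37C. cAMP was measured by HTRF (cAMP-d2 plus anti-cAMP antibody-K) after 30 min at room temperature.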
BRCA1 expr up = qHTS Assay to Identify Small Molecule Activators of BRCA1 Expression; Potency, µM (series often up to 46.1 µM), usual class: activators; MCF7-BRCA1-FFLuc reporter, luminescence, 48 h; response scale: scaled: vehicle 0%, 10 µM genistein 100%; 380,000 compounds, 1.1% hits; note: nearly all actives have a fitted effect of over 80% in size
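Compounds are tested at multiple concentrations on MCF7 BRCA1-luciferase reporter cells seeded at 2000 per well; after 48 h, a single luminescence end-point is taken and curves fitted to the normalized data.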
IL-2 act = qHTS of IL-2 Activators | activation, % (series mostly up to about 46 µM) | IL-2 activation reporter assay, cell-based qHTS; stimulated with anti-CD3/CD4/CD28 beads; in transgenic mouse T cells | 360,000 compounds, 0.065% hits; in the data active = activation above about 50%; inconclusive = mostly about 30% to 49%
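Using fluorescent plate cytometry, EGFP and DsRed are detected in transgenic mouse T cells stimulated 18 h at 37 degrees C with antibody-coated beads after 60 min compound pretreatment.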
IDH1 R132H inh = qHTS for Inhibitors of mutant isocitrate dehydrogenase 1 (IDH1): qHTS; Potency, µM (series often up to 76.6 µM), most hits filed as inhibitors; IDH1-R132H enzyme, NADPH consumption, diaphorase/resazurin fluorescence; Isocitrate dehydrogenase [NADP] cytoplasmic (Homo sapiens), O75874; 390,000 compounds, 0.093% hits; note: nearly all actives have a fitted effect of over 65% in size
Target sequence (O75874 whole entry R132H, stated change not applied): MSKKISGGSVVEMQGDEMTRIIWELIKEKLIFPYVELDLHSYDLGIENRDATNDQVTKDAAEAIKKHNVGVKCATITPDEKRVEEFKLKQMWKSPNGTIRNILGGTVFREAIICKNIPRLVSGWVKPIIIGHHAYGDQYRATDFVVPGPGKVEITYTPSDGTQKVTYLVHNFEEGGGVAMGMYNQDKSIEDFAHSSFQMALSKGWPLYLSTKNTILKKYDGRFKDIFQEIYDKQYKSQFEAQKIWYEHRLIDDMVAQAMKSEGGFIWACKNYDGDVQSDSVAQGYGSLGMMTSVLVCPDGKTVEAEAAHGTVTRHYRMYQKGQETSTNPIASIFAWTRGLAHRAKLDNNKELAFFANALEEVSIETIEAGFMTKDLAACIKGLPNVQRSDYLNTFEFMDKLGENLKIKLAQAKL
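IDH1-R132H (0.5 ug/mL) preincubated 30 min with compound, then NADPH (0.016 mM) and alpha-KG (2 mM) added; 80 min at RT, pH 7.5. Remaining NADPH coupled via diaphorase/resazurin to fluorescence (540/590 nm); concentration-response curves normalized to no-enzyme control.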
gsp antag = qHTS for Antagonists of gsp, the Etiologic Mutation Responsible for Fibrous Dysplasia/McCune-Albright Syndrome: qHTS; gsp-mutant cells, cAMP HTRF, 30 min; Potency, µM (top dose mostly 76.9 µM), most hits filed as inhibitors; 340,000 compounds, 0.4% hits; AID 624288, 2012; calls by dose curve; cell line not stated here;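 note: intracellular cAMP measured with PDE inhibitor Ro 20-1724 present during compound exposure; nearly all actives have a fitted effect of over 65% in size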
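Cells, 2000/well, grown 16–24 h in DMEM 10% FBS with 0.5 mg/ml G418, then compounds plus […] (300 uM addition stock), 30 min at 37C. cAMP read by HTRF (cAMP-d2 and anti-cAMP antibody-K in lysis buffer) after 30 min RT.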
Hits are given with their value; n = inactive; u = inconclusive; x = not tested or not shown; [ ] = dose if it differs, or a comment. Rows were chosen to be rich in hits. Some 1.5% of all compounds tested hit in one or more screens of this group. Unless noted, calls come from the whole dose curve; as a rule, active = well fitted curve in the direction sought with a large enough effect; inconclusive = small, poorly fitted or top-dose-only effect, or another doubt; inactive = no such curve, though single readings can be large; an effect the other way counts as inactive or inconclusive.

SMILES	gsp ag	BRCA1 expr up	IL-2 act	IDH1 R132H inh	gsp antag
CC1=C(C(=O)N2CCCCCC2)CC(CC(=O)NC2CCCCC2)C(=O)N1Cc1ccc(C(C)(C)C)cc1 (configuration not stated)	x	n	n	x	x
O=C(NCc1ccccc1)c1cc(C2COCCN2S(=O)(=O)c2cccs2)on1 (configuration not stated)	x	n	n	x	x
CCSc1nn2c(=O)c3ccccc3nc2s1	n	2.5µM	n	n	n
CCOc1cccc(NC(=O)CSc2nc(C)c3c(c2C#N)CCCC3)c1	n	n	n	n	n
CNc1ncc(C(=O)c2ccc(Cl)c(Cl)c2)s1	n	u	n	n	n
CNc1ncc(C(=O)c2ccc(Cl)cc2)s1	n	4.5µM	n	n	u
O=[N+]([O-])c1ccc(NN=CC2CCCCCC2)c([N+](=O)[O-])c1	x	n	n	x	x
Cc1ccc(NC(=O)c2ccc(Nc3ccccc3F)nc2)cc1	n	8.9µM	n	n	n
O=C1c2ccc3c4c(ccc(c24)C(=O)N1c1ccc2ccccc2c1)CC3	n	n	n	n	n
O=C(Nc1nccs1)c1nc[nH]c1C(=O)NCc1ccccc1	n	n	n	n	n
COCc1cc(C)nc(SCC(=O)Nc2ccc(C)c(C)c2)c1C#N	n	3.98µM	n	n	n
N#C/C(=C\c1cccs1)C(=O)NCc1ccccc1	n[15.4 µM]	n	n	n	n
Cc1cc(C)cc(NC(=O)C2CCCN(C(=O)c3cnn(-c4ccccc4)c3-n3cccc3)C2)c1 (configuration not stated)	x	n	x	n	x
CCOC(=O)C1C(=O)NC(SCC(=O)OC)=C(C#N)C1c1ccccc1OCC (configuration not stated)	n	n	n	n	n
COc1ccc(C(=O)NCC2OCCc3ccccc32)c(O)c1 (configuration not stated)	n	11.2µM	n	n	n
CC(C)(C)n1ncc2c(=O)n(CC(=O)Nc3ccc(Cl)cc3)cnc21	n	n	n	n	n
O=C(Nc1ccc2nccnc2c1)c1cnccn1	n	11µM	n	n	n
O=C(/C=C\c1ccco1)c1ccc(NC(=O)c2ccco2)cc1	u	1.8µM	n	n	u
Clc1ccc(OCc2cc(-c3ccccc3)no2)cc1Cl	n	14µM	n	n	n
COc1cccc(Nc2ncnc3ccccc23)c1	n	11µM	n	n	n
O=C(Nc1nc(-c2nc3ccccc3s2)cs1)C1COc2ccccc2O1 (configuration not stated)	11µM	n	n	n	n
COc1cc(OC)cc(C(=O)Nc2ccc3c(c2)OCCO3)c1	n	13µM	n	n	n
COc1ccc(OCCSc2nc(N)cc(N)n2)cc1	n	11µM	n	n	n
CCOc1ccccc1OCC(=O)Nc1ccc(N2CCOCC2)cc1N1CCOCC1	n	n	n	n	n
Cc1cc(C(=O)N2CCCC(C)(C(=O)NS(=O)(=O)C3CC3)C2)nn1C(C)(C)C (configuration not stated)	x	n	n	x	x
SMILES	gsp ag	BRCA1 expr up	IL-2 act	IDH1 R132H inh	gsp antag
Cc1ccc(/C=C2\SC(=S)N(CCC(=O)NNC(=O)c3ccncc3)C2=O)cc1	n[15.4 µM]	n	n	n	40µM
CCCCCc1cc[n+](CC(=O)c2ccccc2)cc1	x	n	x	x	x
C/C(=N\O)c1sc(-c2ccccc2)nc1C	n	2.5µM	n	n	n
CN(C)CCNc1cc(N2CCN(C)CC2)ncn1	x	n	x	x	x
CCOC(=O)c1c(/N=C/N(C)C)sc(/C=N/Nc2ccccc2)c1-c1ccc(Cl)cc1	13µM	n	n	n	n
O=C(NCCSCc1ccco1)Nc1ccc(Cl)cc1	n	8.91µM	n	n	n
O=C(NCc1ccco1)C(c1ccncc1)N(C(=O)Cc1cccs1)c1ccccc1 (configuration not stated)	n	n	n	n	n
Cc1cccc(-c2noc(CSc3ccccc3)n2)c1	n	3.2µM	n	n	n
C=C(C)CN(CC)C(=O)CCc1nnc(CCCc2ccccc2)o1	n[15.4 µM]	u	n	n	n
COc1ccccc1CNC(=O)COCc1cc(-c2ccc3c(c2)OCO3)on1	x	x	x	n	x
Cc1noc(NS(=O)(=O)c2ccc(NC(=O)c3nn(-c4ccccc4)ccc3=O)cc2)c1C	14.1µM	n	n	n	n
Cc1ccc(C(=O)Nc2ccc3c(c2)nc(CCNC(=O)c2ccco2)n3C)cc1	n[15.4 µM]	7.1µM	n	n	n
O=C(Nc1ccc2c(c1)OCCO2)c1c(F)cccc1F	u	2.5µM	n	n	n
CCNC(=S)Nc1ccc2c(c1)oc1ccccc12	n	4.5µM	n	n	n
CCc1nnc(NC(=O)/C=C/c2ccco2)s1	n	4µM	n	n	n
Cc1ccc2nc(N3CCC(C(=O)N4CCN(c5cccc(Cl)c5)CC4)CC3)[nH]c2c1	x	x	x	n	x
Cc1cc(C)c(NC(=O)Cn2nc3c(cc2=O)CCCC3)c(C)c1	x	x	x	n	x
Brc1ccc(-c2ccc(/C=N/Nc3nc(N4CCOCC4)nc(N4CCOCC4)n3)o2)cc1	n	n	n	n	20µM
Cc1ccc2nc(Cl)c(/C=N/NC(=O)c3ccccc3O)cc2c1	n	n	n	n	35µM
Clc1cccc(-n2cc(-c3ccccc3)c3c(NC4CCCC4)ncnc32)c1	x	x	x	n	x
c1ccn(-c2ccc(-c3ccn[nH]3)cc2)c1	n	5.01µM	n	n	n
Cc1ccc(C)c(OCc2nc(-c3cccnc3)no2)c1	n	n	n	n	n
C(=NOCc1ccccc1)c1ccccn1	u	10µM	n	n	x
Cc1ccc(NC(=O)c2cc3ccccc3oc2=N)cc1	n	n	n	n	n
C/C(=N\NC(=O)c1sccc1C)c1cccnc1	n	2.8µM	n	n	n
SMILES	gsp ag	BRCA1 expr up	IL-2 act	IDH1 R132H inh	gsp antag
COc1cc(/C=C2\SC(c3ccc(C)cc3)=NC2=O)cc(OC)c1OC	n	n	n	n	n
CCN(CCC#N)c1ccc(/C=C/c2ccnc3ccccc23)cc1	x	n	x	x	x
CCOc1ccccc1CNC(=O)Cn1cc2c(n1)-c1c(oc(C(=O)N3CCCC3)c1C)CC2	x	x	x	n	x
Cc1c(S(=O)(=O)NC2CCCCCC2)c(=O)n(C)c(=O)n1C	n	n	n	n	n
CCCc1ccc(Oc2cc(Cl)nc(N)n2)cc1	n	n	n	n	n
CCOC(=O)c1c(S(=O)(=O)NCC(=O)Nc2cccc(CC)c2)c(C)n(C)c1C	x	x	x	n	x
COC(=O)c1ccc(C(=O)OC)c(NC(=O)c2c(-c3ccccc3)c(-c3ccccc3)nn(C)c2=O)c1	x	x	x	n	x
COc1cc2c(NC3CCN(C)CC3)nc(N3CCCCC3)nc2cc1OCCOCCN(C)C	x	n	x	x	x
Cc1nc(-c2ccc(NC(=O)c3ccccc3)cc2)cs1	n	u	n	n	n
Cn1ccnc1SCC(=O)Nc1ccc(Oc2ccccc2)cc1	n	10µM	n	n	n
